Experiments:
Settings in all cases: concentration: 1 μM,replicates: in singlicate; n = 1
NIM1 = tested on: T1, NIM1
T1 construct: gene MGC42105

NLK = tested on: NLK
OSR1 = tested on: T2, OSR1
T2 construct: gene OXSR1

PAK1 = tested on: PAK1
PAK2 = tested on: PAK2
PAK3 = tested on: PAK3
PAK4 = tested on: PAK4
PAK6 = tested on: PAK6
PAK7 = tested on: PAK7
PCTK1 = tested on: T3, PCTK1
T3 construct: gene CDK16

PCTK2 = tested on: T4, PCTK2
T4 construct: gene CDK17

PCTK3 = tested on: T5, PCTK3
T5 construct: gene CDK18

PDGFRA = tested on: PDGFRA
PDGFRB = tested on: PDGFRB
PDPK1 = tested on: PDPK1
PFTAIRE2 = tested on: PFTAIRE2
PFTK1 = tested on: T6, PFTK1
T6 construct: gene CDK14

PHKG1 = tested on: PHKG1
PHKG2 = tested on: PHKG2
PIK3C2B = tested on: PIK3C2B
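Note: KINOMEscan kinase panel screen.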

Row | Structure (SMILES) | %Inh (NIM1) | %Inh (NLK) | %Inh (OSR1) | %Inh (PAK1) | %Inh (PAK2) | %Inh (PAK3) | %Inh (PAK4) | %Inh (PAK6) | %Inh (PAK7) | %Inh (PCTK1) | %Inh (PCTK2) | %Inh (PCTK3) | %Inh (PDGFRA) | %Inh (PDGFRB) | %Inh (PDPK1) | %Inh (PFTAIRE2) | %Inh (PFTK1) | %Inh (PHKG1) | %Inh (PHKG2) | %Inh (PIK3C2B)
1 | OCCn1cc(-c2cnc3nnn(Cc4ccc5ncccc5c4)c3n2)cn1 | 0% | 0% | 0% | 6% | 13% | 0% | 11% | 0% | 0% | 0% | 0% | 0% | 0% | 0% | 0% | 0% | 0% | 5% | 0% | 0%
2 | CS(=O)(=O)Nc1ccc(-c2ccnc3[nH]ccc23)cc1 [GSK993273] | 13% | 30% | 41% | 26% | 27% | 51% | 0% | 11% | 3% | 15% | 0% | 0% | 1% | 61% | 0% | 16% | 16% | 2% | 13% | 0%
3 | CN(c1ccccc1CNc1nc(Nc2ccc3c(c2)CC(=O)N3)ncc1C(F)(F)F)S(C)(=O)=O | 0% | 0% | 0% | 0% | 0% | 68% | 2% | 0% | 11% | 28% | 49% | 4% | 3% | 83% | 34% | 35% | 8% | 35% | 25% | 0%
4 | Nc1nccc(-c2ccc3c(N)n[nH]c3c2)n1 [GSK1034945] | 17% | 33% | 6% | 18% | 11% | 7% | 0% | 0% | 2% | 0% | 0% | 10% | 0% | 17% | 34% | 15% | 10% | 5% | 13% | 0%
5 | CC(C)c1nc(-c2cccc(NS(=O)(=O)c3ccccc3)c2)c(-c2ccnc(Nc3ccc4c(c3)CN(C)CC4)n2)s1 [GSK1649598] | 29% | 98.1% | 14% | 39% | 25% | 88% | 0% | 10% | 3% | 100% | 100% | 100% | 91.2% | 100% | 0% | 85% | 78% | 0% | 45% | 20%
6 | C[C@@H](Oc1cc(-n2cnc3cc(-c4ccncc4)ccc32)sc1C(N)=O)c1ccccc1Cl [GSK479719] | 51% | 0% | 18% | 21% | 22% | 27% | 0% | 5% | 94.2% | 1% | 0% | 15% | 67% | 95.1% | 40% | 17% | 18% | 0% | 16% | 0%
7 | Cc1cccc(-c2nc(Nc3ccncc3)c3sccc3n2)n1 [GW869641] | 35% | 60% | 24% | 15% | 30% | 50% | 23% | 11% | 2% | 22% | 0% | 0% | 36% | 27% | 7% | 5% | 0% | 0% | 5% | 29%
8 | Cc1ccc(C(=O)Nc2ccc(Oc3ccc4nc(NC(=O)C5CC5)cn4c3)c(F)c2)c(=O)n1-c1ccccc1 | 0% | 7% | 0% | 0% | 2% | 12% | 0% | 8% | 0% | 0% | 2% | 0% | 98.2% | 96.5% | 0% | 9% | 0% | 26% | 0% | 0%
9 | NC(=O)c1ccc(-c2cc3ncnc(SCC(=O)O)c3s2)cc1 | 0% | 0% | 0% | 0% | 0% | 0% | 0% | 0% | 0% | 0% | 0% | 2% | 71% | 80% | 0% | 0% | 7% | 0% | 1% | 0%
10 | NC(=O)Nc1sc(-c2ccc(F)cc2)cc1C(N)=O [GW789449] | 14% | 0% | 16% | 0% | 4% | 24% | 11% | 12% | 1% | 0% | 100% | 0% | 5% | 54% | 13% | 16% | 0% | 1% | 0% | 40%
11 | CN1CCN(CCNc2nc3cc(Oc4ccc(NC(=O)Nc5cc(C(F)(F)F)ccc5F)cc4)ccc3[nH]2)CC1.Cl.Cl [GW768504] | 0% | 0% | 0% | 0% | 30% | 6% | 10% | 0% | 0% | 0% | 0% | 0% | 84% | 99.6% | 0% | 37% | 18% | 0% | 0% | 14%
12 | O=C(NCC1CC1)c1ccc(-c2cc(C(=O)NC3CC3)ccc2F)cc1 [GW810445] | 35% | 10% | 0% | 0% | 26% | 12% | 0% | 0% | 4% | 0% | 0% | 0% | 0% | 0% | 0% | 0% | 0% | 0% | 0% | 0%
13 | FC(F)(F)c1cc(Br)cc(Nc2nccc(-c3cnn4ncccc34)n2)c1 [GW810578] | 0% | 0% | 2% | 11% | 45% | 27% | 22% | 20% | 6% | 3% | 21% | 31% | 64% | 98.4% | 5% | 0% | 14% | 16% | 0% | 0%
14 | C[C@@H]1CNc2c(sc3ccc4nc(-c5ccc(O)cc5)ccc4c23)C(=O)N1 | 26% | 8% | 0% | 20% | 32% | 0% | 9% | 17% | 0% | 0% | 0% | 4% | 42% | 56% | 0% | 18% | 8% | 31% | 0% | 16%
15 | N#Cc1cccc(C(=O)NC2CCN(c3ccnc(Nc4ccc(F)cc4)n3)C2)c1 (stereo not shown) [GSK1379708] | 16% | 0% | 6% | 0% | 4% | 0% | 0% | 27% | 0% | 1% | 0% | 0% | 0% | 23% | 13% | 2% | 11% | 0% | 0% | 0%
16 | CN(c1ccc2c(c1)nc(NCc1ccc(F)cc1)n2C)c1ccnc(Nc2ccc(CS(C)(=O)=O)cc2)n1.Cl [GW813244] | 0% | 0% | 0% | 10% | 35% | 12% | 15% | 0% | 0% | 0% | 0% | 0% | 99% | 100% | 0% | 14% | 0% | 0% | 0% | 0%
17 | COC(=O)Nc1nc2cc(Oc3ccc(NC(=O)Nc4cc(C(F)(F)F)ccc4Cl)cc3)ccc2[nH]1.Cl [GW697465] | 26% | 2% | 10% | 36% | 29% | 25% | 0% | 0% | 2% | 0% | 11% | 26% | 86% | 100% | 0% | 80% | 39% | 1% | 0% | 0%
18 | O=C1NCCc2[nH]c(-c3ccncc3)cc21 | 45% | 22% | 3% | 38% | 40% | 42% | 14% | 17% | 0% | 0% | 0% | 1% | 27% | 17% | 0% | 0% | 0% | 0% | 14% | 21%
19 | CC(C(=O)NC1CCN(c2ccnc(Nc3ccc(F)cc3)n2)C1)c1ccc(Cl)cc1 (stereo not shown) [GSK1379713] | 17% | 0% | 5% | 5% | 2% | 0% | 0% | 0% | 0% | 3% | 0% | 12% | 3% | 7% | 0% | 24% | 2% | 0% | 0% | 0%
20 | CCOC(=O)N1CCC(n2cnc(-c3ccc(F)cc3)c2-c2ccnc(N)n2)CC1 [SB-219952] | 31% | 92.7% | 1% | 3% | 26% | 9% | 28% | 6% | 11% | 0% | 9% | 32% | 14% | 23% | 7% | 25% | 17% | 0% | 0% | 56%

From PMC5540273 (PLoS ONE, 2017)
